Most compounds without a hit are left out; they make up all but 16% or so of the library.
uPA generation: qHTS for Inhibitors of Cell Surface uPA Generation; cell surface uPA generation assay, qHTS; Potency, µM (highest dose often 38.3 µM), for inactives: top-dose activity change, negative = inhibition, hits mostly inhibitors; 330,000 tested, 0.31% active; AID 540303, 2011; active = well fitted inhibition curve with a large enough effect; inconclusive = small, poorly fitted or top-dose-only effect; inactive = no such curve, though single readings can be large or run the other way; tested in mouse RAW 264.7 cells; also: potency is read from the fitted curve at half-maximal effect; % is scaled to controls: 0 for no effect and ±100 for the full control effect; nearly all actives have a fitted effect of over 55% in size
DT40 TDP1 no CPT: qHTS for Inhibitors of human tyrosyl-DNA phosphodiesterase 1 (TDP1): qHTS in cells in absence of CPT; DT40 Tdp1-/- hTDP1 cells, no CPT, ATP luminescence, 48 h; Potency, µM (top dose mostly 46.2 µM), for inactives: at the top dose activity change, negative = growth inhibition, usual class: inhibitors; 420,000 tested, 15% active; also: potency is read from the fitted curve at half-maximal effect; % is scaled to controls: 0 for no effect and ±100 for the full control effect; nearly all actives have a fitted effect of over 55% in size
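Cells were dispensed at 400 per well, compounds added by pin tool, plates incubated ≥48 hr at 37 °C, then CellTiter-Glo added for 30 min at room temperature before luminescence reading. Line: DT40 Tdp1-/- complemented with hTDP1; camptothecin omitted.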
TDP1 inh: qHTS Assay for Inhibitors of Tyrosyl-DNA Phosphodiesterase (TDP1). Tyrosyl-DNA phosphodiesterase 1 (Homo sapiens), Q9NUW8. recombinant TDP1, AlphaScreen DNA substrate cleavage. Potency, µM (top dose mostly 130 µM), for inactives: at the top dose activity change, negative = inhibition, usual class: inhibitors. 350,000 tested, 0.28% active. AID 485290, 2010; also: potency is read from the fitted curve at half-maximal effect; % is scaled to controls: 0 for no effect and ±100 for the full control effect; nearly all actives have a fitted effect of over 40% in size
Target sequence (Q9NUW8 whole entry, looked up): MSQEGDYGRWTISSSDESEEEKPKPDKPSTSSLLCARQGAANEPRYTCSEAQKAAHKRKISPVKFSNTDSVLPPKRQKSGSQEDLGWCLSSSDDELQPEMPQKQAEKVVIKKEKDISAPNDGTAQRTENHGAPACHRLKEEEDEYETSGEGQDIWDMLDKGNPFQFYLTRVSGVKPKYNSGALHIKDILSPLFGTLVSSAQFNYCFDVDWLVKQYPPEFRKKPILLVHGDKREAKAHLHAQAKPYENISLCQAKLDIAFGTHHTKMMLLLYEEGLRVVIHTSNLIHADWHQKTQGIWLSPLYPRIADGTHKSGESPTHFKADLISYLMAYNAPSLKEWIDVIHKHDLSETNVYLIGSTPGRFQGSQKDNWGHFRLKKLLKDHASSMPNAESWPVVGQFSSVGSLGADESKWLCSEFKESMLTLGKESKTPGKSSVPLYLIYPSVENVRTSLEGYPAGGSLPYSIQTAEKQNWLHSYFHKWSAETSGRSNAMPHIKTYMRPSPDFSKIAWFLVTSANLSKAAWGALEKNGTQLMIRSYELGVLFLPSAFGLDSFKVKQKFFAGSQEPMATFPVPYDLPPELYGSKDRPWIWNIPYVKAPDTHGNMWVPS
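Recombinant human Tdp1 (E. coli-expressed, 1 nM final) preincubated with compounds 15 min at room temperature, then 5'-biotin/3'-phosphotyrosine-FITC DNA substrate (15 nM final) added for 5 min. AlphaScreen beads (10 ug/ml final) added 10 min; cleavage lowers signal.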
miR-21 act: qHTS Assay for Modulators of miRNAs and/orActivators of miR-21 | 340,000 tested, under 10 active | Potency, µM (doses to about 38.3 µM), for the others: at the highest dose activity change, positive = activation, hits mostly activators | AID 2288, 2010 | HeLa miR-21 FLuc reporter, luciferase, 48 h;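 also: % of control where 0% means no effect; miR-21 action dims this reporter so a rising signal means less miR-21 action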
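Using DMEM plus 10% FBS, HeLa miR-21-FLuc cells are incubated with test compounds (final up to about 40uM) for 48 hours; firefly luciferase signal is then imaged following reagent-mediated lysis.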
TDP1 cell CPT: qHTS for Inhibitors of human tyrosyl-DNA phosphodiesterase 1 (TDP1): qHTS in cells in presence of CPT; Potency, µM (doses to about 46.2 µM), inactives show at the highest dose activity change, negative = growth inhibition, most hits filed as inhibitors; chicken DT40 Tdp1-/-;hTDP1 cells + 20 nM CPT, ATP luminescence, 48 h; 420,000 tested, 12% active; AID 686979, 2013; also: potency is read from the fitted curve at half-maximal effect; % is scaled to controls: 0 for no effect and ±100 for the full control effect; nearly all actives have a fitted effect of over 55% in size
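Chicken DT40 Tdp1-/- cells stably complemented with human TDP1 were seeded at 400 cells/well in medium containing 20 nM camptothecin, exposed to pin-transferred compounds, and grown at 37 °C for at least 48 hr. Viability was read as ATP luminescence.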
* hit, by the source's call; ? = inconclusive; . = no result given; [ ] = another dose, or the depositor's remark. Unless noted, calls follow the shape of the dose curve; as a rule, active = well fitted curve in the direction sought with a large enough effect; inconclusive = small, poorly fitted or top-dose-only effect, or another doubt; inactive = no such curve, though single readings can be large; an effect the other way counts as inactive or inconclusive.

SMILES	uPA generation	DT40 TDP1 no CPT	TDP1 inh	miR-21 act	TDP1 cell CPT
O=C(NCCc1c[nH]c2ccccc12)c1cc(Cl)c2c(c1)OCO2	0%	?	.	-46%	-11%
COCc1cc(S(=O)c2ccc(Cl)cc2)nc(C)n1 (configuration not stated)	5µM*	2.9µM*	5%	18%	4.6µM*
COc1ccc(NC(=O)c2cc(C)cc(C)c2)cc1[N+](=O)[O-]	-6%	?	-5%	-2%	?
CC12CC3CC(C)(C1)CC(C(=O)Nc1nncs1)(C3)C2	7%	0%	2%	7%	0%
CCCCCCCCCC1NC(C(=O)O)Cc2c1[nH]c1ccccc21 (configuration not stated)	.	-28%	.	.	-5%
CCOc1cccc(-c2c(C(=O)N/N=C(\C)c3ccccn3)nnn2-c2nonc2N)c1	?	1.6µM*	0%	9%	2.3µM*
CC(Sc1nc2ccccc2c(=O)n1C)C(=O)N(C)C1CCCCC1 (configuration not stated)	?	7.3µM*	0%	.	10µM*
CCc1nc2ccc(C(=O)NCCCn3ccnc3)cn2c1N(C)CCCc1ccccc1	.	?	.	.	18µM*
Cc1ncoc1C(=O)N1CCCC(C(=O)Nc2cccc(-c3ccc(F)cc3)c2)C1 (configuration not stated)	-11%	18µM*	3%	10%	?
S=C(Nc1ccccc1)Nc1ccc(OCc2ccc(Cl)cc2Cl)cc1	-1%	?	6%	?	18µM*
COC(=O)[C@]12CCCCC=C1N(Cc1cccc3ccccc13)C(=O)[C@H](CC(=O)NCCCN1CCCC1=O)C2	.	16µM*	.	.	?
CCn1nc([N+](=O)[O-])c(C(C#N)c2nc3ccccc3n2C)c(Cl)c1=O (configuration not stated)	-4%	?	11%	1%	?
O=[N+]([O-])c1cc2ccccc2c(O)c1O	.	?	.	.	23µM*
COc1ccc(NC(=O)C2CCCN2S(=O)(=O)c2ccc3c(c2)CC(C)N3C(C)=O)cc1OC (configuration not stated)	-2%	0%	4%	-4%	?
O=C(COC(=O)c1nc(Cl)ccc1Cl)NCCc1ccccc1	4%	-8%	.	.	-21%
C[C@H](CO)N1C[C@H](C)[C@@H](CN(C)S(=O)(=O)c2ccc(F)cc2)Oc2ccc(NS(=O)(=O)c3cccs3)cc2C1=O	-3%	-24%	3%	.	-19%
COc1cccc(OC)c1C(=O)NC(=O)Nc1c(F)cc(F)cc1F	3%	-11%	.	6%	-2%
Cc1ccn2cc(-c3ccc(NS(=O)(=O)c4ccccc4)cc3)nc2c1	-7%	29µM*	6%	-30%	?
COc1ccc(NC(=O)C(C)n2c(C)c3cnn(-c4ccccc4)c(=O)c3c2C)cc1Cl (configuration not stated)	.	18µM*	5%	-15%	23µM*
COc1ccc(C(=O)N/N=C(\c2ccccc2)c2ccccn2)cc1	12%	2.6µM*	10%	3%	2.9µM*
N#Cc1ccc(OCC(=O)Nc2nc(-c3ccncc3)cs2)cc1	20%	14%	1%	.	-22%
O=C(CSc1cccc2cccnc12)N/N=C/c1cccc(O)c1	-2%	16µM*	2%	0%	?
O=C(/C=C1\NC2(CCCC2)Cc2ccccc21)N1CCOCC1	4%	12µM*	3%	-1%	12µM*
CC[C@]1(C(=O)OC)[C@H]2C(=O)N(Cc3ccccc3)C(=O)[C@H]2[C@H]2CN=C(SCC(=O)c3ccccc3)N21	-4%	?	1%[56.1 µM]	.	?
Cc1[nH]c(C)c(S(=O)(=O)N2CCc3ccccc32)c1C(=O)N1CCCCC1	2%	2%	5%	1%	-16%
SMILES	uPA generation	DT40 TDP1 no CPT	TDP1 inh	miR-21 act	TDP1 cell CPT
CC(C)(C)c1ccc(NC(=O)COC(=O)C2(C)CC2(Cl)Cl)cc1 (configuration not stated)	-15%	23µM*	2%	-51%	?
CCCC1=C(C(=O)OCC)C(c2ccc(O)cc2)n2ncnc2N1 (configuration not stated)	6%	?	4%	-4%	10%
COCCCn1c(=N)c(C(=O)NCC2CCCO2)cc2c(=O)n3cccc(C)c3nc21 (configuration not stated)	-6%	?	5%	-1%	-13%
Cc1ccc(C(=O)N2CCc3ccccc32)cc1[N+](=O)[O-]	2%	-20%	.	2%	-1%
CC[n+]1c(/C=C(\C)Nc2ccccc2)sc2ccccc21	-5%	18µM*	3%	-13%	10µM*
Nn1c(-c2ccccc2)nc2ccccc2c1=O	5%	-3%	6%	-4%	-1%
CCS(=O)(=O)N1CCC(c2nc(-c3ccc(C(F)(F)F)cc3)no2)CC1	.	14µM*	5%	0%	8.9µM*
COc1ccccc1CC(O)CC1c2c(cc3c(c2OC)OCO3)CCN1C (configuration not stated)	6%	10µM*	.	.	12µM*
CC(CC(=O)Nc1ccc2c(c1)c(=O)n(C)n2-c1cccs1)c1ccccc1 (configuration not stated)	.	12µM*	.	.	13µM*
Cc1ccc(-n2c(SCc3ccccc3C)nc3[nH]ncc3c2=O)cc1C	.	?	8%	10%	?
O=C(NCC(c1ccco1)N1CCCC1)c1ccc(Cl)c(S(=O)(=O)N2CCc3ccccc32)c1 (configuration not stated)	-11%	7.3µM*	5%	.	8.2µM*
COc1ccc(NCc2nnc(SCC(=O)Nc3nc(-c4ccccc4)cs3)n2-c2ccccc2)cc1	5%	23µM*	-3%	0%	4.6µM*
O=C(Nc1cc2c(cc1Cl)-c1ccc([N+](=O)[O-])cc1C2=NO)C(F)(F)F	7%	23µM*	.	.	?
COc1ccc(Cn2c(-c3ccco3)nc3oc4cc(OC)ccc4c(=O)c3c2=O)cc1	0%	16µM*	0%	-17%	?
COc1ccc(-c2cccc(NS(=O)(=O)c3ccc(NC(C)=O)cc3)c2)nn1	.	15µM*	7%	5%	18µM*
Cc1cc(-n2c(C)cc(C(=O)CCl)c2C)no1	-19%	0.92µM*	5%	21%	1.2µM*
COc1ccc(NC(=O)c2cc(-c3cccnc3)nc3c(C)c(C)ccc23)c(OC)c1	.	?	3%	5%	?
O=C(NC1CCCC1)c1cccc2c1C(=O)c1ccc(Cl)cc1S2(=O)=O	2%	-20%	0%	.	-4%
COCCCNC(=O)CC1C[C@H](C(=O)N2CCCCC2)[C@@]2(C)c3[nH]c4ccc(OC)cc4c3CCN2C1=O (some centres not stated)	-24%	-5%	2%[56.1 µM]	.	1%
NS(=O)(=O)c1ccc(CCNC(=O)COC(=O)Cc2ccc([N+](=O)[O-])cc2)cc1	9%	-5%	0%	.	4%

Screens: PubChem BioAssay, National Center for Advancing Translational Sciences (NCATS)
